SMILES strings stand for the structures. Compounds without any hit were thinned out: in the full panel of roughly 83,000, 20% have a hit.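 A percent growth of 40 corresponds to 60% growth inhibition; 0 means no net growth; -100 means all cells died. Active threshold: below 10.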 The source made the active and inactive calls.

The subject of the assay is IGROV1 ovarian. As to the kind of experiment: NCI-60 one-dose screen, 48 h (100 = growth as untreated, 0 = no growth, -100 = all killed). The settings on record: 10 µM unless noted. Here is the method:
Growth inhibition of the IGROV1 human tumor cell line is measured as a screen for anti-cancer activity. Cells are grown in 96 well plates and exposed to the test compound for 48 hours. Compounds are tested at a single concentration, which is 10^-5 M for most compounds. The reported endpoint is percent growth (GI% or GIPRCNT), where numbers from 0 - 100% represent growth inhibition, and numbers from -100% - 0 represent cell death. For example, a value of 40 represents 60% growth inhibition. A value of 0 means no net growth occurred over the course of the experiment. A value of -40 indicates 40% of cells at the beginning of the experiment died by the end of the experiment. A value of -100 means all cells are dead at the end of the experiment.
NCI-60 Human Tumor Cell Lines Screen was performed using the standard one-dose NCI protocol, which is described in more detail at https://dtp.cancer.gov/discovery_development/nci-60/default.htm.
Compounds with GIPRCNT values below 10 were considered active. Activity score was based on GIPRCNT using the following formula: […]
Score is 0 for GIPRCNT values of 100 or above, 50 for GIPRCNT values of 0, and 100 for GIPRCNT values of -100.
In the case of `C[C@@H](NC(=O)[C@@H](CC(=O)N1CCC(N2CCCCC2)CC1)N1C(=O)[C@@H](N2C(=O)OC[C@@H]2c2ccccc2)[C@H]1/C=C/c1cccc(Cl)c1)c1ccccc1`, the growth is 86% (inactive). With `CC(=O)OC[C@]12CC[C@@H]([C@@H](C)C(N)=O)[C@@H]1[C@H]1CC[C@@H]3[C@@]4(C)CC[C@H](OC(C)=O)C(C)(C)[C@@H]4CC[C@@]3(C)[C@]1(C)CC2` the figure was -71.3% [100 µM] (active); with `COc1ccc(/C=C/C=C\C(=O)c2ccc(-n3ccnc3)cc2)cc1`, 93.5% (inactive). With `Cn1cc(-c2nnc(-c3ccccc3)s2)c2cc(Br)cnc21` the figure was 43.7% (inactive). With `O=C(Nc1cccnc1)c1ccc2ccc3ccc(C(=O)Nc4cccnc4)nc3c2n1` the figure was 15.4% (inactive); with `C[C@H]1[C@H](C)CC[C@]2(C(=O)N3CCN(C)CC3)CC[C@]3(C)C(=CC[C@@H]4[C@@]5(C)C/C(=C/c6ccco6)C(=O)C(C)(C)[C@@H]5CC[C@]43C)[C@H]12`, 3.24% [100 µM] (active).

`CCCCCCNC(=O)Nc1ncnc2c1ncn2-c1ccccc1`: the growth is 88.1% (inactive).

On to `COc1ccc(NC(=S)NNc2ccc(-c3ccc(OC)c(OC)c3)nn2)cc1`, for which the growth was 103% (inactive). To `C#CCOc1ccc(C2=NN(CC3CC3)C3N=C(Cl)c4ncn(CC5CC5)c4N23)cc1OCC#C` (stereo not given) belongs 67.8% (inactive); to `O=C(OCc1ccc2c(Cl)cc(Cl)c(O)c2n1)N1CCNCC1`, 34.8% (inactive). With `C=C(C)[C@@H]1CC[C@]2(C(=O)NCCNCCNCCN)CC[C@]3(C)[C@H](CC[C@@H]4[C@@]5(C)CC[C@H](O)C(C)(C)[C@@H]5CC[C@]43C)[C@@H]12` the figure was -81.4% [100 µM] (active). With `CC(C)C1=NOC(=O)C1=Cc1cn(-c2ccccc2)nc1-c1ccc(Br)cc1` the figure was 72.5% (inactive); with `CC1(C)OC2[C@@H](CNC(=O)NC(=O)NC(=O)CI)O[C@@H](n3cnc4c(NC(=O)Nc5ccccc5)ncnc43)[C@H]2O1` (stereo not given in full), 15.5% (inactive); with `O=C(NCc1ccc(Cn2c(=O)sn(-c3ccccc3)c2=O)cc1)OCc1ccc2c(Br)cc(Br)c(O)c2n1`, -80.4% (active). As to `CCOC(=O)c1nn(C2CCCCO2)c2ccc(NS(=O)(=O)c3ccc(C)cc3)cc12` (stereo not given), the growth is 102% (inactive).

Turning to `CC(C)=CC/C=C(/C)[C@H]1CC[C@]2(C)[C@@H]1CC[C@@H]1[C@@]3(C)CCC(=O)NC(C)(C)[C@@H]3CC[C@]12C`, the growth was -67.6% [100 µM] (active). To `CN(C)c1ccc(-c2ccc(-c3ccc(C(=N)N)cc3)s2)cc1` belongs -63.5% (active); to `O=S(=O)(NCc1ccccc1)c1ncnc2nc[nH]c12`, 119% (inactive); to `O=C(Nc1cccc2cccnc12)c1cc(C(=O)c2ccc(Cl)cc2)n2ccc(-c3ccncc3)cc12`, 89.1% (inactive). With `O=C(Nc1ccccc1)Nc1ccc(C(=O)/C=C/c2ccc(N3CCCC3)cc2)cc1` the figure was 92.1% (inactive); with `O=C(CCN1CCCCC1)c1ccc(Cl)cc1`, 107% (inactive); with `Nc1ccc2c(c1)Cc1cc(NC(=O)C(F)(F)F)ccc1-2`, 114% (inactive).

With `CCOC(=O)c1nn(C2CCCCO2)c2ccc(NC(=O)Cn3nnc4ccccc43)cc12` (stereo not given), the growth was 103% (inactive). Take `Cc1ccc(N)c(O)c1`: the growth was 69.6% (inactive). With `CCOC(=O)CCC[P+](c1ccccc1)(c1ccccc1)c1ccccc1` the figure was 65.8% (inactive).

On to `CCOC(=O)c1sc2nc(-c3cc(OC)c(OC)c(OC)c3)nc(N3CCOCC3)c2c1C`, for which the growth was 50.5% (inactive).

For the compound `C#C[C@]1(O)CC[C@H]2[C@@H]3CC=C4c5nc(Nc6ccccc6[N+](=O)[O-])sc5CC[C@]4(C)[C@H]3CC[C@@]21C`, the growth is 67.2% (inactive).

Regarding `Cc1nc(-c2ccccc2)sc1CC#N`, the growth was 102% (inactive).

Turning to `CC(=O)CC(=O)SC1=NCCS1`, the growth was 140% (inactive). In the case of `O=C1Nc2ccccc2/C1=C/C(=O)c1ccc(N2CCCC2)cc1`, the growth was 15.9% (inactive). With `COc1ccc(C(=O)/C=C/c2ccccn2)c(O)c1`, the growth was 46.8% (inactive). With `O=C(Nc1cccc(C2=NCCN2)c1)c1cccc(C(=O)Nc2cccc(C3=NCCN3)c2)c1` the figure was 99.1% (inactive). To `CC(C)C1=NOC(=O)C1=Cc1cn(-c2ccccc2)nc1-c1cccc([N+](=O)[O-])c1` belongs 70.4% (inactive). With `COc1cc(-c2nc(SCCC(C)C)nc(Nc3ccc(S(N)(=O)=O)cc3)c2C#N)cc(OC)c1OC` the figure was 40.5% (inactive); with `CC1(C)CC[C@]23CC[C@]4(C)[C@H](CC[C@@H]5[C@@]6(C)C/C(=C/c7cccnc7)C(=O)C(C)(C)[C@@H]6CC[C@]54C)[C@H]2[C@H]1OC3=O`, 66.8% [100 µM] (inactive); with `CC(C)CCSc1nc(N)nc2nc[nH]c12`, 79.9% (inactive). Regarding `CCOc1ccc(/C=C(\C#N)c2cc3ccccc3[nH]2)cc1`, the growth was 56% (inactive). With `Cc1ccc(S(=O)(=O)n2cc(C(=O)C(=O)N3CCCCC3)c3ccccc32)cc1` the figure was 71.9% (inactive); with `CC1=CC[C@@H]2C(C)(C)[C@@H](O)CC[C@@]2(C)[C@@H]1COc1ccc2ccc(=O)oc2c1`, 57.9% (inactive); with `COc1ccc(C2NC(=O)C(C#N)c3c2sc2c(F)cccc32)cc1` (stereo not given), 41.1% (inactive).

The values above are taken from PubChem BioAssay (NCI).
